# Screening results deposited in PubChem by Broad Institute.
# The list is not random: actives were taken first. Their share in the collection is about 3.7%.
# MLL AF4-AF9 inh: inhibitors of AF4 peptide binding to AF9, primary screen, biochemical, AlphaScreen, biotin-AF4 peptide, FLAG-AF9, single point | Protein AF-9 (Homo sapiens), P42568 | inhibition, % at 10 µM | 350,000 compounds, 0.47% hits | AID 651704, 2012;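 active = every replicate reaching a set inhibition limit, whatever the replicate mean, cut at about 25% in these data; inconclusive = mean inhibition reaches that limit but some replicates miss it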;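 also: 0% = plate neutral control median and 100% = total signal loss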
# Target sequence (P42568 whole entry, looked up): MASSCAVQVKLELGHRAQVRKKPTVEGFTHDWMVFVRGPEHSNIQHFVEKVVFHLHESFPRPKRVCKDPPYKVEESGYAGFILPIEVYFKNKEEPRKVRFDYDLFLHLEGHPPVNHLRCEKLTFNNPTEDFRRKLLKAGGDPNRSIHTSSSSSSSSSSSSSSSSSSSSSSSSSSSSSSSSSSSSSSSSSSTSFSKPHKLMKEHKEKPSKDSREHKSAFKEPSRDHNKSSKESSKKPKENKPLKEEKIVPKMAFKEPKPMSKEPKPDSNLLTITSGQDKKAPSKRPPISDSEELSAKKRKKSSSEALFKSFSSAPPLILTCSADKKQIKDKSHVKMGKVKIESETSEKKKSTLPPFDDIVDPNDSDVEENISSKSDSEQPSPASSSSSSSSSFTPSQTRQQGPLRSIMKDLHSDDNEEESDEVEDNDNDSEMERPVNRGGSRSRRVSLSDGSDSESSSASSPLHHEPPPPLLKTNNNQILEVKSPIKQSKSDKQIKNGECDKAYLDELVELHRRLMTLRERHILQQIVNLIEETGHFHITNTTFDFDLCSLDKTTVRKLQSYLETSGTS
# Wnt bcat act: Wnt/beta-catenin pathway activators, primary screen, cell-based, plate reader, single point; Wnt/beta-catenin reporter cell assay, activator; activation, % at 9.35 µM; 300,000 compounds, 1.2% hits; AID 743398, 2014; in the data active = activation above about 30%, passing the limit was not always enough; inconclusive = no clear call, values can overlap the other calls;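 also: 0% = neutral control wells and 100% = positive control wells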
# rRNA inh HTS: reduced GFP signal of wild-type E. coli, primary screen, bacterial rRNA inhibitor project, GFP/RFP fluorescence, OD600, single point; E. coli WT GFP vs humanized-ribosome RFP mutants, 24 h; active compounds read low; DMSO median 0, no signal -100; GFP signal change (wild-type ribosome), % (concentration not given with the values); 350,000 compounds, 1.6% hits; AID 720706, 2013;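 active = significant combined selectivity score with lowered wild-type GFP, culture density cut under 30%, mutant RFP and density less affected; inactive = any of these conditions unmet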
# esBAF inh: Bmi1 luciferase reporter increase in mESCs, primary screen, esBAF inhibitor project, mouse ES cells, Bmi1 luciferase knock-in, single point; 24 h; 100% = twice the neutral-well signal; reporter increase, % at 12.5 µM; 350,000 compounds, 2% hits; in the data active = activation above about 40%; inconclusive = no clear call, values can overlap the other calls;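 also: 0% = median of the plate's neutral control wells and 100% = double that signal; a rise in the Bmi1 reporter signal indicates esBAF inhibition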
# MITF act: activators of MITF-driven TRPM1 promoter reporter, primary screen, cell-based, SK-MEL-5, luciferase, single point; SK-MEL-5 TRPM1-promoter luciferase, 24 h; % of positive control, neutral wells = 0; activation, % at 12.5 µM; 300,000 compounds, 0.75% hits;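 active = mean activation of at least 80% with every replicate also reaching 80%; inconclusive = mean reaches 80% but some replicate falls short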;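 also: 0% = neutral control wells and 100% = parthenolide positive control wells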
# Active calls of the source: *; u = inconclusive; x = no result shown; ! = not active in a repeat.
SMILES,MLL AF4-AF9 inh,Wnt bcat act,rRNA inh HTS,esBAF inh,MITF act
C[C@@H]1CN([C@H](C)CO)C(=O)c2cc(NS(C)(=O)=O)ccc2O[C@@H](C)CCCCO[C@@H]1CN(C)C(=O)Cc1ccccc1,x,x,-3,4,x
CCCCN(CCCC)CCNC(=O)CSCc1ccc(C)cc1,5,-3,5,-7,2
CN=C1S/C(=C\c2ccc(O)c(OC)c2)C(=O)N1C,-2,52*,-25,x,x
COc1ccc(Br)c(C(=O)OCC(=O)N2CCC(Cc3ccccc3)CC2)c1,-1,0,-35*,-7,10
COc1ccc(NC(=O)c2cc3ccccc3cc2OC)cc1OC,2,-1,-14,x,21
S=C(c1ccc(Br)cc1)N1CCN(Cc2ccccc2)CC1,20,-3,-22*,-12,-5
Cc1[nH]c2ccccc2c1/C=N/NC(=O)CNC(=O)COc1ccccc1,0,-2,-3,-2,-4
C[C@@H]1CN([C@H](C)CO)S(=O)(=O)c2ccc(-c3cncnc3)cc2O[C@H]1CN(C)Cc1ccccn1,0,x,3,-2,x
Fc1ccc(-c2cn3cc(C(F)(F)F)cc(Cl)c3n2)cc1,x,49*,x,46*,39
N#C[C@H]1[C@@H](c2ccc(C#Cc3cccc(F)c3)cc2)[C@@H](CO)N1C(=O)C1CC1,-4,x,0,0,x
C/C(=N\OC(=O)NC(C)C)c1sc(-c2ccccc2)nc1C,x,-2,x,63*,105*
COCC1CCN(C(=O)c2ccc3oc(CCCc4ccccc4)nc3c2)C1 (stereo not given),-9,19,-10,46*,59
Cc1cc(-c2ccccc2)nc2cc(C(N)=O)nn12,x,-1,x,-4,-2
CN(C)c1ccc(CN(CC2CCCO2)C(=O)c2cc3ccccc3o2)cc1 (stereo not given),26*,-2,0,-2,6
CCN(Cc1ccccc1)S(=O)(=O)c1nc2nc(C)c(C)c(C)n2n1,x,x,x,-4,-4
CC(C)(C)OC(=O)CC[C@@H](C(=O)N1CCN(C(=O)OC(C)(C)C)CC1)n1cc(C(Cc2ccc(O)cc2)NC(=O)OC(C)(C)C)nn1 (stereo not given in full),3,0,2,1,-9
Cc1cc(C)c(C(CC(=O)c2cccs2)C(C#N)C#N)c(C)c1 (stereo not given),1,49*,x,x,44
Cc1ccc2c(Cl)c(C(=O)Nc3cccnc3)sc2c1,x,x,x,55*,95*
CCOC(=O)CSc1nc2cc(S(=O)(=O)N3CCOCC3)ccc2n1CC,2,-3,-5,-13,0
Cn1cccc1/C=C1\SC(=O)N(c2ccccc2)C1=O,x,41*,x,x,95*
CCn1c(COc2ccc3c(c2)OCO3)nnc1SCC(=O)c1ccccc1,x,0,x,3,-4
COCCn1c(C)cc(/C=C2/SC(=O)N(C(C)C(=O)OC)C2=O)c1C (stereo not given),11,-2,-1,66*,97*
Cc1cnc(-c2nnc(N(C)C(=O)c3cccnc3)s2)cn1,x,14,x,7,20
Cc1cc(NC(=O)c2ccccc2)ccc1NC(=O)c1ccccc1Cl,-8,0,2,7,14
O=C(c1cc(-c2cccnc2)nc2ccc(Cl)cc12)N1CCN(S(=O)(=O)c2cccs2)CC1,4,-1,4,9,-18
SMILES,MLL AF4-AF9 inh,Wnt bcat act,rRNA inh HTS,esBAF inh,MITF act
CSc1nsc(SCC(=O)N2CCCCC2)n1,-2,14,7,51*,52
C/C(=N\NC(=O)c1sccc1-n1cccc1)c1cccs1,8,2,7,x,28
COc1ccc(-c2ccc(SCC(=O)N3CC(=O)Nc4ccccc43)nn2)cc1,2,7,-13,49*,34
Cc1ccc(S(=O)(=O)Nc2nc3ccccc3nc2N2CCN(c3ccccc3F)CC2)cc1,x,-1,x,-6,-1
C[C@H](CO)N1C[C@H](C)[C@@H](CN(C)C(=O)Nc2ccccc2)Oc2ccc(NC(=O)C3CCCCC3)cc2CC1=O,-2,x,1,-3,x
CCN1c2ccccc2-c2nc3ccccc3n2C1c1ccncc1 (stereo not given),x,x,x,5,-3
NC(=O)c1cccc(-c2csc(C(O)c3ccccc3)n2)c1 (stereo not given),-86,2,6,12,x
O=C(Nc1ccc(N2CCCC2)cc1)c1cccc(Cl)c1Cl,1,-1,1,85*,x
C[C@@H]1CN([C@H](C)CO)C(=O)c2cc(N(C)C)ccc2O[C@@H](C)CCCCO[C@@H]1CN(C)Cc1ccc(C(F)(F)F)cc1,35*,x,-6,1,x
Nc1c(C(=O)Nc2ccccc2Cl)nnn1-c1ccc2c(c1)OCCO2,u,18,1,32,132*
COc1ccc(CCNC(=O)CN2C(=O)c3ccccc3C2=O)cc1,x,x,x,6,7
Nc1ccccc1-c1nc2ccccc2s1,-12,46*,6,u,42
O=C(Nc1ccc2c(c1)Cc1ccccc1-2)c1ccccc1F,0,49*,3,x,x
CCCC1=NN2C(=N)/C(=C\c3cc(C)n(Cc4ccccc4)c3C)C(=O)N=C2S1,x,0,-4,x,x
O=C(CC1CC1)N1CC(=O)N2[C@@H](CO)[C@H](c3ccc(/C=C/c4ccccc4)cc3)[C@@H]2C1,8,x,-4,x,x
O=c1cc(-c2ccc(O)cc2)oc2ccc(O)cc12,x,56*,-30,37,78
COc1ccc(-c2nc3c4ccccc4ccn3c2CN2CCOCC2)cc1OC,5,28,-12,57*,44
O=C(CN(C(=O)c1csnn1)c1ccc(F)c(Cl)c1)NC1CCCC1,-10,-3,3,-10,-11
CN1CCN(C(=O)C[C@H]2C[C@@H]3c4cc(NC(=O)Nc5ccccc5)ccc4O[C@@H]3[C@@H](CO)O2)CC1,x,x,1,-2,x
CCOc1ccccc1NC(=O)CCn1ccnc1,0,-1,7,-8,-2
